PubChem BioAssay AID740 (SRMLSC, 2007)
The campaign covered roughly 96,000 compounds. About 65 (0.07%) were called active. No stated cut-off is given here; in the data, active means inhibition above about 25%; inactive means the rest. What follows is part of a selection rich in actives, with near analogues and random picks from the rest.

Assay: unspecified inhibition readout at 50 µM (AID 740)
Conditions: unspecified screen; hits give high values

Q: For `Cc1nc2scc(-c3ccccc3)c2c(=O)n1/N=C/c1ccco1`, which inhibition is on record?
A: inactive

Q: With `COc1cc(OC)c(C2=NOC(C(=O)Nc3cc(C)nn3-c3ccccc3)C2)cc1Cl` (configuration not stated) as the compound, how does the inhibition read?
A: 0.65% (inactive)

Q: For `CCCCN(CC)CCNc1c(N2CCN(C(=O)OCC)CC2)c(=O)c1=O`, which inhibition is on record?
A: inactive

Q: For `NC(=O)c1c(NC(=O)CSc2nnc(Cc3ccccc3)n2Cc2ccco2)sc2c1CCC2`, which inhibition is on record?
A: 27% (active)

Q: With `CS(=O)(=O)c1nc(-c2ccccc2)cc(C(F)(F)F)n1` as the compound, how does the inhibition read?
A: inactive

Q: Which inhibition does the source give for `CN(C)CCNc1ncnc2c1sc1nc(N3CCOCC3)c3c(c12)CC(C)(C)SC3` here?
A: inactive

Q: For `CCOc1ccc(NC(=O)NCCCN2CCCC2)cc1`, which inhibition is on record?
A: 0.93% (inactive)

Q: With `COc1ccc(NC(=O)CN2CCCC(C)C2)c([N+](=O)[O-])c1` (configuration not stated) as the compound, how does the inhibition read?
A: 0.73% (inactive)

Q: With `COc1c(N2CCN(C(=S)Nc3ccc(F)cc3)C(C)C2)c(F)cc2c(=O)c(C(=O)O)cn(C3CC3)c12` (configuration not stated) as the compound, how does the inhibition read?
A: 0.59% (inactive)

Q: Which inhibition does the source give for `COc1ccc(NS(=O)(=O)c2ccc(OC)c(N(C)S(=O)(=O)c3ccc(Cl)cc3)c2)cc1` here?
A: 25.8% (active)

Q: For `CCOC(=O)/C=C1\SCC(=O)N1CC(=O)NC1CCCCC1`, which inhibition is on record?
A: 0.43% (inactive)

Q: For `COc1cccc(-c2nc(CS(=O)(=O)CC(=O)N3CCc4ccccc43)c(C)o2)c1`, which inhibition is on record?
A: inactive

Q: Which inhibition does the source give for `Cc1nnc(SC(=O)N2c3ccccc3Sc3ccccc32)s1` here?
A: 30% (active)

Q: With `COc1cccc(NS(=O)(=O)c2ccc3[nH]cc(C(=O)NCCC(C)C)c(=O)c3c2)c1` as the compound, how does the inhibition read?
A: 1.2% (inactive)

Q: With `CCC(=O)N1CCN(c2ccccc2NC(=O)COc2ccccc2Cl)CC1` as the compound, how does the inhibition read?
A: inactive

Q: With `O=C(CC(c1ccccc1)c1ccccc1)Nc1ccc(Cl)cn1` as the compound, how does the inhibition read?
A: inactive

Q: For `CCc1nnc(NC(=O)CSc2nnc(CNc3ccc(F)cc3)n2C2CCCCC2)s1`, which inhibition is on record?
A: inactive

Q: Which inhibition does the source give for `CCCCCn1c(=O)c(C(=O)Nc2c(C)n(C)n(-c3ccccc3)c2=O)c(O)c2ccccc21` here?
A: 34.4% (active)

Q: Which inhibition does the source give for `Cn1cnnc1SCC(=O)c1ccc2c(c1)CCCC2` here?
A: 1.31% (inactive)

Q: Which inhibition does the source give for `COc1ccc(C(=O)C(CN2CCCC2)c2ccccc2)cc1` (configuration not stated) here?
A: 8.35% (inactive)

Q: With `COc1ccc(S(=O)(=O)Nc2ccc(F)cc2)cc1N(C)S(=O)(=O)c1ccc(Cl)cc1` as the compound, how does the inhibition read?
A: inactive

Q: Which inhibition does the source give for `COc1cc(C(=O)N2CCC(c3nc(-c4cccnc4)no3)CC2)cc(OC)c1OC` here?
A: inactive
